Compounds without any hit were thinned out: in the full panel of roughly 83,000, 20% have a hit.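 Single-dose data. Exposure time 48 hours. Values below 10 considered active.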 Values without a mark were called inactive. The source made the active and inactive calls.
Tests used:
Assay in all cases: NCI-60 one-dose screen, 48 h (100 = growth as untreated, 0 = no growth, -100 = all killed)
Details in all cases: 10 µM unless noted
HCT-15 colon = tested on: HCT-15 colon
HT29 colon = tested on: HT29 colon
SNB-75 CNS = tested on: SNB-75 CNS
SNB-19 CNS = tested on: SNB-19 CNS
U251 CNS = tested on: U251 CNS
PC-3 prostate = tested on: PC-3 prostate
SK-MEL-5 melanoma = tested on: SK-MEL-5 melanoma
UACC-62 melanoma = tested on: UACC-62 melanoma
LOX IMVI melanoma = tested on: LOX IMVI melanoma
SK-MEL-28 melanoma = tested on: SK-MEL-28 melanoma
SK-MEL-2 melanoma = tested on: SK-MEL-2 melanoma
EKVX NSCLC = tested on: EKVX NSCLC
SN12C renal = tested on: SN12C renal
UO-31 renal = tested on: UO-31 renal
TK-10 renal = tested on: TK-10 renal
ACHN renal = tested on: ACHN renal
CAKI-1 renal = tested on: CAKI-1 renal
A498 renal = tested on: A498 renal
CCRF-CEM leukemia = tested on: CCRF-CEM leukemia
MOLT-4 leukemia = tested on: MOLT-4 leukemia

Row | Compound | growth (HCT-15 colon) | growth (HT29 colon) | growth (SNB-75 CNS) | growth (SNB-19 CNS) | growth (U251 CNS) [%] | growth (PC-3 prostate) | growth (SK-MEL-5 melanoma) | growth (UACC-62 melanoma) | growth (LOX IMVI melanoma) | growth (SK-MEL-28 melanoma) | growth (SK-MEL-2 melanoma) | growth (EKVX NSCLC) | growth (SN12C renal) | growth (UO-31 renal) | growth (TK-10 renal) | growth (ACHN renal) | growth (CAKI-1 renal) | growth (A498 renal) | growth (CCRF-CEM leukemia) [%] | growth (MOLT-4 leukemia)
1 | O=C(c1ccc(O)c(C(=O)N2Cc3ccc(OCCC[P+](c4ccccc4)(c4ccccc4)c4ccccc4)cc3C2)c1)N1Cc2cccc(F)c2C1 | 97.6% | 101% | 95.4% | 38.1% | 56.8 | 78.9% | 29.3% | 45.5% | 67.1% | 58% | 65.2% | 70.3% | 88.6% | 80.6% | 100% | 101% | 93.1% | 85.7% | 57.4 | 108%
2 | Cc1nn(-c2ccccc2)c2ncnc(N/N=C/c3cccc(O)c3)c12 | 22.8% | 81% | 33.2% | 49% | 40.8 | 42.6% | 30.5% | 32.7% | 29% | 54.2% | 22.6% | 81.6% | 44.4% | 40.7% | 56.4% | 50.6% | 48.7% | 48.2% | 27 | 22%
3 | NS(=O)(=O)c1ccc(Nc2nc(Nc3ccccc3)nc3nnc(SCC(=O)NC4CCCCC4)n23)cc1 | 104% | 113% | 115% | 101% | 104 | 98.5% | 105% | 92.3% | 101% | 105% | 106% | 103% | 100% | 80.8% | 104% | 99.1% | 83.7% | 97.2% | 101 | 101%
4 | C=C(C)[C@@H]1CC[C@]2(COP(=O)(OCC)OCC)CC[C@]3(C)[C@H](CC[C@@H]4[C@@]5(C)CCCNC(C)(C)[C@@H]5CC[C@]43C)[C@@H]12 | 16.6% | 5.58% (active) | 37% | 58.3% | 37.4 | 26.3% | 37.4% | 80.3% | -87.9% (active) | -38.2% (active) | 92.7% | 40.4% | 46.6% | 30.9% | 58.9% | 59.2% | 29.1% | 55% |  | -29.8% (active)
5 | O=C1[C@@H]2Cc3c([nH]c4ccccc34)[C@H](c3c(Cl)cccc3Cl)N2C(=O)CN1C1CCN(CC2CCCCC2)CC1 | 7% (active) | 5.63% (active) | 103% | 71.5% | 42.8 | 20.6% | 50.4% | 79.5% | -81.1% (active) | 93.9% | 105% | 90.7% | 61.4% | 69.7% | 139% | 51.3% | 76.7% | 87.1% |  | 19.5%
6 | O=C(Nc1ccc(N=Cc2c(O)[nH]c3ccccc23)cc1)Nc1nccs1 | 29% | 17.9% | 33.4% | 31% | 42 | 68.6% | 26.8% | 24.9% | 35.1% | 61.3% | 62.1% | 34.6% | 68% | 48.4% | 75.7% | 40.7% | 32.9% | -7.94% (active) |  | 32.2%
7 | COc1cc(/C=C2\C(=O)Nc3ccccc32)ccc1OCc1ccc(Cl)cc1 | 93.9% | 109% | 104% | 97.1% | 107 | 94.8% | 103% | 87.6% | 99.8% | 92.9% | 105% | 95.3% | 103% | 81.3% | 136% | 92.7% |  | 115% | 94.9 | 93.9%
8 | C=CC(=O)N1CC=C(c2cc3c(N[C@H](C)c4ccccc4)ncnc3[nH]2)CC1 | 82.6% | 54% | -0.73% (active) | 91.9% | 94.6 | 82.7% | 95.5% | 85.5% | 56.2% | 104% | 106% | 30.5% | 22.4% | 19% | -3.79% (active) | 15.1% | 11.3% | -17.4% (active) |  | 97.8%
9 | CS(=O)(=O)Nc1cc(-c2ccc3ncc(C#N)c(NCc4ccccc4)c3c2)cnc1Cl | 8.19% (active) | 6.89% (active) | -36.7% (active) | 7.25% (active) | 11.1 | -7.11% (active) | -95.3% (active) | -28% (active) | -32.6% (active) | -7.57% (active) | -42.2% (active) | -20.1% (active) | 7.64% (active) | 1.63% (active) | -25.2% (active) | 5.99% (active) | -27.7% (active) | -57.2% (active) |  | -25.6% (active)
10 | C=CCn1c(SCC(=O)Nc2ccc(C(=O)/C=C/c3ccc(Br)cc3)cc2)nnc1-c1c[nH]c2ccccc12 | 93.4% | 94.1% | 95.4% | 89.1% | 87.9 | 68% | 72.3% | 64.6% | 49% | 97.1% | 93.4% | 82.2% | 81.1% | 59.7% | 95.9% | 87.8% |  | 88.9% | 83 | 66.3%
11 | Cc1c(F)cc(C(N)=O)cc1NCC(=O)Nc1ccc([N+](=O)[O-])cc1 | 94% | 105% | 47.2% | 98.5% | 109 | 89.5% | 95.7% | 84.2% | 84.1% | 103% | 96.3% | 61.4% | 73.2% | 56.7% | 62.6% | 92.9% | 62.3% | 22.9% |  | 105%
12 | COc1ccc(S(=O)(=O)NCCCNc2nccc(-c3cn(C(C)(C)C)nc3-c3ccc(Cl)c(OC)c3)n2)cc1 | 78.5% | 81% | 50.5% | 96.3% | 98.9 | 58.3% | 85.8% | 61.2% | 72.7% | 98.9% | 89.7% | 47.2% | 57.1% | 44.5% | 60.3% | 84.6% | 25.5% | 58.7% |  | 60.6%
13 | COc1cc(-c2nn(C(C)(C)C)cc2-c2ccnc(NCCCNS(=O)(=O)c3ccc(Cl)cc3)n2)ccc1Cl | 51.5% | 49.4% | 41.7% | 87.1% | 77.3 | 30.5% | 77% | 61.7% | 65.4% | 84.2% | 82.5% | 31.3% | 46% | 32.7% | 66.1% | 64.1% | 17.7% | 49.4% |  | 31%

From PubChem BioAssay (NCI)
